Drawing on PubChem BioAssay AID602362 (National Center for Advancing Translational Sciences (NCATS), 2012), this text covers Potency for two compounds.

The other results are listed elsewhere or left out. Inconclusive results are not listed. The source made the active and inactive calls. Calls follow the shape of the dose curve; as a rule, active = well fitted inhibition curve with a large enough effect; inconclusive = small, poorly fitted or top-dose-only effect; inactive = no such curve, though single readings can be large or run the other way.

The target in this assay is 4'-phosphopantetheinyl transferase Sfp (Bacillus subtilis (strain 168)) (UniProt P39135). Description: qHTS Assay for Inhibitors of Bacillus subtilis Sfp phosphopantetheinyl transferase (PPTase): Gel Based Assay. Particulars: purified Sfp PPTase, gel-based product detection. From the text: The covalent attachment of a phosphopantetheinyl (4'-PP) arm to a variety of synthases and other proteins is a key posttranslational protein modification. The 4'-PP is installed on the proteins post-translationally from coenzyme A (CoA) on a conserved serine residue by action of phosphopantetheinyl transferase (PPTase) enzymes. Phosphopantetheinylation is essential for synthase activity, and removal of the PPTase gene precludes natural product synthesis in microorganisms, or in the case of fatty acid biosynthesis, renders the organism unviable. PPTase enzymes belong to a distinct structural superfamily. Within bacteria, these enzymes are grouped into two classes based upon primary structure, the AcpS-Type and Sfp-Type PPTases. […]
In search of small molecule Sfp-PPTase inhibitors, a fluorescence quenching assay was developed for detection of Bacillus subtilis Sfp-PPTase enzymatic activity in a miniaturized high-throughput format. […]
In this assay, compounds were evaluated by monitoring of fluorescence transfer to whole carrier protein substrates via polyacrylamide gel electrophoresis. […]
The SDS-PAGE based assay detects the direct incorporation of a fluorescent label into a carrier protein substrate. […] The images are analysed by fluorescent densometry using the ImageJ software package available from the NIH.
In general terms: Quantitative high-throughput screening tests each substance at several concentrations.
With `Cc1cc(C)nc(NC(=S)N2CCN(c3ccc(Cl)cc3C(F)(F)F)CC2)c1`, the Potency was 1.07 µM (active).

With `COc1ccnc(NC(=S)N2CCN(c3ncc(C(F)(F)F)cc3Cl)CC2)c1`, the Potency was 2.14 µM (active).
